# The source made the active and inactive calls. Unless noted, no rule for the calls is given here.
# What was measured:
# [1] = compounds binding Alexa647 anti-His antibody – biochemical, small-molecule microarray, 635 nm fluorescence, artefact control for SMM control protein annotation, primary screen (AID 1128); conditions: higher = more signal;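 also: score merges feature fluorescence with signal-to-noise for each printed compound spot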
# [2] = tested on: Human papillomavirus type 1a E7 protein (residues 1-88); assay: HPV1a E7 small-molecule binders, primary screen, biochemical, small-molecule microarray, residues 1-88, 635 nm (AID 1129); conditions: small-molecule microarray binding, fluorescence 635 nm; higher = more signal
# [3] = target: Focal adhesion kinase 1 (Homo sapiens) (UniProt Q05397); assay: PTK2 protein binding on printed compound slides – biochemical, small-molecule microarray, 635/667 nm fluorescence, BSA, DTT, primary screen (AID 1130); conditions: 635 nm fluorescence, higher = more signal;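 also: composite of spot emission at 667 nm and signal to noise over triplicate slides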
# Chain of Focal adhesion kinase 1 (Homo sapiens) (Q05397 whole entry, looked up): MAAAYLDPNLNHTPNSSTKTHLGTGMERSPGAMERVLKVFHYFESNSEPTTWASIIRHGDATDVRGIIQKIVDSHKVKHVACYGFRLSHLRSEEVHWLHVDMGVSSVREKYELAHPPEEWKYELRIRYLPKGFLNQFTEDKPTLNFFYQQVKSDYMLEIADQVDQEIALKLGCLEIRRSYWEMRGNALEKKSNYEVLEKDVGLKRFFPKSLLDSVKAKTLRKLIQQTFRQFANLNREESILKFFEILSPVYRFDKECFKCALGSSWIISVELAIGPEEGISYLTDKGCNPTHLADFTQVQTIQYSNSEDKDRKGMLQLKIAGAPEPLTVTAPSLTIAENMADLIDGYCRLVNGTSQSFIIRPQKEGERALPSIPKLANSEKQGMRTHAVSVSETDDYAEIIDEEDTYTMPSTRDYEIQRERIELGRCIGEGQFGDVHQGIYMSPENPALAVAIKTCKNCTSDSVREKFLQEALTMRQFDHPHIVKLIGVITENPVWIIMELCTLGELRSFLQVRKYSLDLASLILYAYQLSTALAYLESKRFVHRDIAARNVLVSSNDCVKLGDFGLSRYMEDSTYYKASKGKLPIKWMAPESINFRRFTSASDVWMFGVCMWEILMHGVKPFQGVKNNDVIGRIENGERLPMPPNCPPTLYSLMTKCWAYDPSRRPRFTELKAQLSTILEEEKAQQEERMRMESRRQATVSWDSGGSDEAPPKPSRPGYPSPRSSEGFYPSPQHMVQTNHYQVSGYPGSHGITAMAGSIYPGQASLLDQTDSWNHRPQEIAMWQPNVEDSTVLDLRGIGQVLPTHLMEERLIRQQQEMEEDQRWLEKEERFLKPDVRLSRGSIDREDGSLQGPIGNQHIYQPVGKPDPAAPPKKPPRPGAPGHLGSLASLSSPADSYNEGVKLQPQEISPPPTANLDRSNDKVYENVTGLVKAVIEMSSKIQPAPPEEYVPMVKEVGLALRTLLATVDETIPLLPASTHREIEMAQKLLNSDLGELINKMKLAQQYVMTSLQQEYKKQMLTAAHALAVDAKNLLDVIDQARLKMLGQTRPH
# [4] = tested on: Fibrinogen (Alexa647-labelled); assay: Alexa647-fibrinogen binding to printed small molecules – biochemical, small-molecule microarray, 635/667 nm fluorescence, artefact control for SMM control-protein annotation, profiling panel (AID 1131); conditions: fibrinogen-A647 binding fluorescence, higher = more signal;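 also: z-score merges 667 nm fluorescence with per-spot signal-to-noise over triplicate slides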
# [5] = target: Follistatin (Homo sapiens) (UniProt P19883); assay: FST protein binding to printed compounds – biochemical, small-molecule microarray, 635/667 nm fluorescence, primary screen (AID 1132); conditions: 635 nm fluorescence, higher = more signal
# Chain of Follistatin (Homo sapiens) (P19883 whole entry, looked up): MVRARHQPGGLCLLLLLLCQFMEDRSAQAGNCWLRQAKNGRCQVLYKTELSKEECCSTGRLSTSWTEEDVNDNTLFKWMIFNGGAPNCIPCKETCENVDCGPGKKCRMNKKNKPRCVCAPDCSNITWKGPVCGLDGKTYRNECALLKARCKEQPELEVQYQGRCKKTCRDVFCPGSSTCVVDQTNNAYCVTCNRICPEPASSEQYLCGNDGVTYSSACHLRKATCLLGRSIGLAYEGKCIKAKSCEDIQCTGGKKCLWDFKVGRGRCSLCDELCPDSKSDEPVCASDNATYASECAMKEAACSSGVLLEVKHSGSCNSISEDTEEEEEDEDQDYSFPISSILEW
# [6] = target: Fibroblast growth factor 2 (Homo sapiens) (UniProt P09038); assay: basic fibroblast growth factor binding to printed compounds – biochemical, small-molecule microarray, 635/667 nm fluorescence, primary screen (AID 1133); conditions: FGF2, fluorescence 635/667, higher = more signal
# Chain of Fibroblast growth factor 2 (Homo sapiens) (P09038 whole entry, looked up): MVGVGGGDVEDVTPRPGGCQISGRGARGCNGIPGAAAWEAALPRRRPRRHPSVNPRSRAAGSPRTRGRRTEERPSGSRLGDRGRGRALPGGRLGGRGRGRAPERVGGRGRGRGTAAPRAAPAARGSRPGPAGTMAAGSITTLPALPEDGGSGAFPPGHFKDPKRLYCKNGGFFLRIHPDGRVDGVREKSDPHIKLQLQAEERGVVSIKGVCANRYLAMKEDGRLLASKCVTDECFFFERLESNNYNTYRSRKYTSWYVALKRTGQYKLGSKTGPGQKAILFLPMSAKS
# [7] = JC-1 mitochondrial potential readout, lung cancer cells – cell-based, A549, JC-1 fluorescence, basal, 24 h, 100 nL, profiling panel (AID 1138); conditions: higher = more signal;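 also: A549 lung adenocarcinoma cells under basal conditions with no added stimulus; test concentration not given here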
# [8] = tested on: Lefty1; assay: Lefty1 protein binding to printed compounds – biochemical, small-molecule microarray, 635/667 nm fluorescence, primary screen (AID 1139); conditions: fluorescence 635/667, higher = more signal
# [9] = tested on: wheat germ agglutinin (Triticum aestivum), Alexa647-labelled; assay: Alexa647-WGA lectin binding to printed small molecules – biochemical, small-molecule microarray, 635/667 nm fluorescence, artefact control for SMM control-protein annotation, profiling panel (AID 1140); conditions: WGA-A647 binding, 635 nm fluorescence, higher = more signal;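 also: score merges 667 nm feature emission with signal to noise over triplicate slides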
# [10] = target: Luciferin 4-monooxygenase (Photinus pyralis) (UniProt P08659); assay: inhibition of purified Photinus pyralis luciferase – biochemical, luminescence, purified enzyme, 2006 set, primary screen (AID 1141); conditions: purified firefly luciferase, SteadyGlo luminescence, 30 min; higher = more signal, called active from +8 up or from −8 down;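 also: cell-free assay with purified firefly luciferase at 100 ng per well in PBS; test concentration not given here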
# Chain of Luciferin 4-monooxygenase (Photinus pyralis) (P08659 whole entry, looked up): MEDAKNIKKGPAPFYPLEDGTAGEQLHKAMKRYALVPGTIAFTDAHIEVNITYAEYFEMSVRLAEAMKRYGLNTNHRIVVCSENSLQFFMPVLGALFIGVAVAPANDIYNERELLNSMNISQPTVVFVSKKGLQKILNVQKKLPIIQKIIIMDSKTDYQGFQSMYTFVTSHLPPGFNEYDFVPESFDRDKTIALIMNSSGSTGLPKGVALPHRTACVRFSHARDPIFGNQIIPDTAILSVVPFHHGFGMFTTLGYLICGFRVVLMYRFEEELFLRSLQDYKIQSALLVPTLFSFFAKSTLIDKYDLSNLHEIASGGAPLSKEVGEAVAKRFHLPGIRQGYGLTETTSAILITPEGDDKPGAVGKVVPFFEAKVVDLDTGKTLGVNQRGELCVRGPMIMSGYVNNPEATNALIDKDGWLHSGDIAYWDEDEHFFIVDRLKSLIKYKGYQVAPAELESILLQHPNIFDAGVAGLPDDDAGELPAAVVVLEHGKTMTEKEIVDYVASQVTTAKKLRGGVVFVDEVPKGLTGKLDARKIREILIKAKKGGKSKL
# [11] = tested on: Wnt5a (protein binding on small-molecule microarray); assay: small molecules binding Wnt5a protein – biophysical, small-molecule microarray, 635/667 nm fluorescence, primary screen (AID 1142); conditions: 635 nm fluorescence, higher = more signal;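 also: fluorescence read at 667 nm with signal to noise per printed feature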
# [12] = ATP-based viability of Huh7 replicon cells – cell-based, CellTiter-Glo luminescence, basal, 48 h, cytotoxicity control for HCV replication inhibitor project, primary screen (AID 1143); conditions: higher = more signal, called active from +8 up or from −8 down;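 also: Huh7 hepatoma cells carrying a hepatitis C replication reporter with no stimulus; test concentration not given here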
# [13] = Pseudomonas biofilm growth suppression – PAO1 strain, BacTiter-Glo luminescence, LB-PBS, primary screen (AID 1144); conditions: P. aeruginosa PAO1 biofilm, 12 h, higher = more signal
# [14] = basal CRE-LacZ reporter activity in PC12 – cell-based, unstimulated, primary screen (AID 1145); conditions: no forskolin, luminescence, 4.5 h, higher = more signal, called active from +8 up or from −8 down
# [15] = forskolin-driven CRE-LacZ activity in PC12 – cell-based, CRE-LacZ reporter, forskolin-stimulated, primary screen (AID 1146); conditions: luminescence, 4.5 h, higher = more signal, called active from +8 up or from −8 down;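 also: PC12 cells with 6xCRE LacZ reporter stimulated by forskolin 10 µM; beta-galactosidase reporter signal reflecting CREB driven transcription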
# [16] = target: Streptavidin (Streptomyces avidinii) (UniProt P22629); assay: compounds binding control protein streptavidin – biophysical, small-molecule microarray, 635/667 nm fluorescence, artefact control for SMM compound annotation, primary screen (AID 1147); conditions: higher = more signal;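 also: signal reflects streptavidin binding to arrayed compounds as a control protein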
# Chain of Streptavidin (Streptomyces avidinii) (P22629 whole entry, looked up): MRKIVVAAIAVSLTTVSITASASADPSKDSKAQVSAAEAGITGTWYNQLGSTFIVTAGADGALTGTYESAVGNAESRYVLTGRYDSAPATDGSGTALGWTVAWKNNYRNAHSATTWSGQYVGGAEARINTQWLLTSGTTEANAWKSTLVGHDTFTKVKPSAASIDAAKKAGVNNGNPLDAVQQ
# [17] = probe aInhba binding on compound microarray – biochemical, small-molecule microarray, 635/667 nm fluorescence, primary screen (AID 1148); conditions: higher = more signal;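 also: score merges 667nm spot fluorescence with signal-to-noise for antibody binding to printed compounds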
# [18] = target: Torsin-1A (Homo sapiens) (UniProt O14656); assay: TOR1A wild-type binding on microarray – cell lysate, small-molecule microarray, lysate, 635/667 nm, primary screen (AID 1149); conditions: COS7 hTOR1A-WT lysate, 635 nm fluorescence, higher = more signal
# Chain of Torsin-1A (Homo sapiens) (O14656 whole entry, looked up): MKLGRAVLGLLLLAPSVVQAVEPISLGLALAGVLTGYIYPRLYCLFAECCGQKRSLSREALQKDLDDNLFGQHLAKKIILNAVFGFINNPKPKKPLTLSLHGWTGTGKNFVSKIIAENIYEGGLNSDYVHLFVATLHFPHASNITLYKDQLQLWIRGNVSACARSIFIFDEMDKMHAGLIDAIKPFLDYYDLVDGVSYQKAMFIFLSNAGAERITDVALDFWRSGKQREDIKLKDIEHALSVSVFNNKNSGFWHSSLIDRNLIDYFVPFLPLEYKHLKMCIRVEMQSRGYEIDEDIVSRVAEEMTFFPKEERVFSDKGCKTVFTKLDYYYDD
# [19] = target: Torsin-1A (Homo sapiens) (UniProt O14656); assay: torsin A mutant lysate binding on microarrays – cell lysate, small-molecule microarray, COS7 lysate, 635/667 nm fluorescence, primary screen (AID 1150); conditions: COS7 hTOR1A mutant lysate, 635 nm fluorescence, higher = more signal;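 also: score pools 667 nm emission and signal to noise measuring lysate protein binding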
# [20] = tested on: Sonic hedgehog protein (Shh); assay: Sonic hedgehog microarray binding compounds – biochemical, small-molecule microarray, 635/667 nm fluorescence, primary screen (AID 1151); conditions: 635 nm fluorescence, higher = more signal;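 also: Shh protein binding to compounds spotted on small-molecule microarray slides; score combines spot fluorescence intensity with signal-to-noise across triplicate slides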
SMILES,composite z-score [1],composite z-score [2],composite z-score [3],composite z-score [4],composite z-score [5],composite z-score [6],z-score [7],composite z-score [8],composite z-score [9],z-score [10],composite z-score [11],z-score [12],z-score [13],z-score [14],z-score [15],composite z-score [16],composite z-score [17],composite z-score [18],composite z-score [19],composite z-score [20]
C=C(COC)/C(=C/C[C@H](OC(C)=O)c1ccccc1OCCO)c1cnc2ccccc2c1,1.91,0.977,0.528,0.325,1.29,0.394,0.0177,0.814,0.666,0.0631 (inactive),0.704,-0.0339 (inactive),-0.543 (inactive),0.131 (inactive),0.128 (inactive),0.351,0.0183,0.0548,0.794,1.65
[N-]=[N+]=NCc1ccccc1C[C@]1(C(=O)NCC(O)CO)COC(c2ccc(OCCCO)cc2)=N1 (stereo not given in full),1.41,1.2,1.98,0.0694,0.831,-0.0586,1.18,-0.683,0.964,-0.0644 (inactive),0.956,-1.57 (inactive),0.305 (inactive),1.12 (inactive),-1.08 (inactive),1.43,0.435,0.842,2.3,-1.03
CCN(CC)c1ccc(N2CC=CC34O[C@@H]5C=CCOC(=O)[C@@H]5[C@H]3C(=O)N(CCCCCO)[C@@H]4C2=O)cc1 (stereo not given in full),3.37,-0.959,-0.0973,-1.59,-0.915,-0.551,1.24,-0.439,-0.559,-0.439 (inactive),-0.253,-0.286 (inactive),0.555 (inactive),1.57 (inactive),-0.0409 (inactive),-0.93,-0.186,1.03,1.06,0.146
COCCCNC(=O)[C@]1(Cc2ccccc2N=[N+]=[N-])N=C(c2ccc(OCCCO)cc2)O[C@@H]1c1ccccc1CN=[N+]=[N-],2.33,1.22,0.631,0.947,1.35,0.449,-0.418,0.231,1.12,-2.5 (inactive),0.823,-5.15 (inactive),-0.421 (inactive),0.825 (inactive),-1.47 (inactive),1.11,0.442,0.673,0.57,0.26
O=c1cccc(-c2ccccc2)o1,-0.192,-0.377,0.192,-0.468,0.145,-0.417,0.103,-0.57,0.143,0.616 (inactive),-0.299,0.423 (inactive),1.55 (inactive),-0.723 (inactive),0.137 (inactive),-0.386,-0.204,0.0936,0.274,-0.379
O=C1O[C@H](c2ccccc2)[C@H](c2ccccc2)N2[C@H]1[C@@H](C(=O)Nc1nc3ccccc3s1)[C@]1(C(=O)Nc3ccc(C#CC4=CCCCC4)cc31)[C@H]2c1ccc(OCCO)cc1,1.62,1.18,0.148,0.831,1.12,0.579,-2.24,0.077,0.916,-3.28 (inactive),0.706,-1.3 (inactive),-0.711 (inactive),0.128 (inactive),0.205 (inactive),1.73,0.417,0.0608,0.407,0.598
O=C(NCCN1CCOCC1)[C@@H]1c2ccccc2C(=O)N(Cc2cc(F)cc(C(F)(F)F)c2)[C@H]1c1ccc(CO)cc1,0.195,0.0794,0.205,-0.732,0.687,-0.77,2.17,0.314,-0.254,-0.183 (inactive),-0.33,-0.269 (inactive),0.153 (inactive),0.378 (inactive),0.0284 (inactive),-0.78,0.422,0.543,0.165,1.76
CCCCN1CC=CC23O[C@@H]4C=CCCOC(=O)C4[C@H]2C(=O)N(CCCO)[C@@H]3C1=O (stereo not given in full),-1.31,-1.79,-0.274,-1.42,0.274,-0.469,-1.13,-0.439,-1.45,-0.11 (inactive),-0.148,-2.05 (inactive),-1.19 (inactive),-0.484 (inactive),0.46 (inactive),-0.614,-0.176,-0.387,-0.954,-0.278
COC(=O)[C@@]1(Cc2ccc(OC)cc2)[C@H]2c3cc(C(=O)N(C)C)n(CCSCCO)c3C[C@H]2CN1C(=O)c1ccccc1,0.957,1.32,1.68,0.971,0.108,-0.569,-0.399,-1.03,0.515,-0.572 (inactive),0.706,-2.19 (inactive),0.565 (inactive),-0.954 (inactive),0.325 (inactive),0.872,0.351,-0.101,0.199,-0.824
CO[C@H]1O[C@H](CO)[C@@H](OC(=O)Nc2ccccc2-c2ccccc2)[C@H](OC(=O)Nc2ccccc2-c2ccccc2)[C@H]1OC(=O)Nc1ccccc1-c1ccccc1,2.54,1.27,0.464,1.02,1.3,1.63,0.147,0.644,0.745,-1.35 (inactive),0.764,-3.73 (inactive),-0.587 (inactive),1.65 (inactive),-0.823 (inactive),0.244,0.243,0.93,0.885,1.61

# — PubChem BioAssay
